Results published in paper PMC11062922 (Nature Chemical Biology, 2023).
Where two headings read alike, the source gives them in different places.

Assays:
Design in all cases: species or system human, MV4-11 + K-562 + COLO205 + SK-N-BE2 + OVCAR-8
ARAF = conditions: read-out: apparent Kd; compound concentrations: 100 nM and 1000 nM (sheet 'Samples'), CATDS: 5.7058151547421603E-2; n = 1
AURKB = conditions: read-out: apparent Kd; compound concentrations: 100 nM and 1000 nM (sheet 'Samples'), CATDS: 7.6313270646160003E-2; n = 1
CDK10 = conditions: read-out: apparent Kd; compound concentrations: 100 nM and 1000 nM (sheet 'Samples'), CATDS: 4.7356603246951401E-2; n = 1
EIF2AK1 = conditions: read-out: apparent Kd; compound concentrations: 100 nM and 1000 nM (sheet 'Samples'), CATDS: 9.9444074650609393E-2; n = 1
FN3K = conditions: read-out: apparent Kd; compound concentrations: 100 nM and 1000 nM (sheet 'Samples'), CATDS: 5.2169605073521003E-2; n = 1
ICK = conditions: read-out: apparent Kd, n = 1
LATS1 = conditions: read-out: apparent Kd; compound concentrations: 100 nM and 1000 nM (sheet 'Samples'), CATDS: 4.4770495584516998E-2; n = 1
MAP2K5 = conditions: read-out: apparent Kd; compound concentrations: 100 nM and 1000 nM (sheet 'Samples'), CATDS: 0.11655274425704; n = 1
MAP3K2 = conditions: read-out: apparent Kd; compound concentrations: 100 nM and 1000 nM (sheet 'Samples'), CATDS: 4.6082371307615597E-2; n = 1
MAP3K4 = conditions: read-out: apparent Kd; compound concentrations: 100 nM and 1000 nM (sheet 'Samples'), CATDS: 4.8228704879059399E-2; n = 1
MAP4K1 = conditions: read-out: apparent Kd; compound concentrations: 100 nM and 1000 nM (sheet 'Samples'), CATDS: 4.8558197444370697E-2; n = 1
MAP4K2 = conditions: read-out: apparent Kd; compound concentrations: 100 nM and 1000 nM (sheet 'Samples'), CATDS: 5.6009475369740498E-2; n = 1
MAP4K3 = conditions: read-out: apparent Kd; compound concentrations: 100 nM and 1000 nM (sheet 'Samples'), CATDS: 7.0202424980237099E-2; n = 1
NEK1 = conditions: read-out: apparent Kd; compound concentrations: 100 nM and 1000 nM (sheet 'Samples'), CATDS: 8.0496381389801502E-2; n = 1
NEK2 = conditions: read-out: apparent Kd; compound concentrations: 100 nM and 1000 nM (sheet 'Samples'), CATDS: 4.3015896259207202E-2; n = 1
PKMYT1 = conditions: read-out: apparent Kd; compound concentrations: 100 nM and 1000 nM (sheet 'Samples'), CATDS: 4.44842965705885E-2; n = 1
PTK6 = conditions: read-out: apparent Kd; compound concentrations: 100 nM and 1000 nM (sheet 'Samples'), CATDS: 5.5693628002095402E-2; n = 1
RAF1 = conditions: read-out: apparent Kd; compound concentrations: 100 nM and 1000 nM (sheet 'Samples'), CATDS: 4.9993718202349699E-2; n = 1
AKT3 = conditions: read-out: apparent Kd, n = 1
FLT3 = conditions: read-out: apparent Kd; compound concentrations: 100 nM and 1000 nM (sheet 'Samples'), CATDS: 0.41420685455441397; n = 1
MYLK3 = conditions: read-out: apparent Kd; compound concentrations: 100 nM and 1000 nM (sheet 'Samples'), CATDS: 0.45144948525054202; n = 1
GSK3A = conditions: read-out: apparent Kd, n = 1
GSK3B = conditions: read-out: apparent Kd, n = 1
MAP2K2 = conditions: read-out: apparent Kd; compound concentrations:100 nM and 1000 nM (sheet 'Samples'); n = 1
SKIV2L2 = conditions: read-out: apparent Kd; compound concentrations:100 nM and 1000 nM (sheet 'Samples'); n = 1
CDK16 = conditions: read-out: apparent Kd; compound concentrations:100 nM and 1000 nM (sheet 'Samples'); n = 1
CDK17 = conditions: read-out: apparent Kd; compound concentrations:100 nM and 1000 nM (sheet 'Samples'); n = 1
CDK6 = conditions: read-out: apparent Kd, n = 1
CDK9 = conditions: read-out: apparent Kd; compound concentrations:100 nM and 1000 nM (sheet 'Samples'); n = 1
CDKL5 = conditions: read-out: apparent Kd; compound concentrations:100 nM and 1000 nM (sheet 'Samples'); n = 1
PIM2 = conditions: read-out: apparent Kd, n = 1
RIOK2 = conditions: read-out: apparent Kd; compound concentrations:100 nM and 1000 nM (sheet 'Samples'); n = 1
AKT2 = conditions: read-out: apparent Kd, compound concentrations: 100 nM and 1000 nM (sheet 'Samples'), n = 1
MAPKAPK2 = conditions: read-out: apparent Kd; compound concentrations: 100 nM and 1000 nM (sheet 'Samples'), CATDS: 0.38970586087063103; n = 1
ATM = conditions: read-out: apparent Kd, n = 1
PIK3CA = conditions: read-out: apparent Kd; compound concentrations: 100 nM and 1000 nM (sheet 'Samples'), CATDS: 0.224567790498646; n = 1
CLK4 = conditions: read-out: apparent Kd, n = 1
CSNK1A1 = conditions: read-out: apparent Kd; compound concentrations: 100 nM and 1000 nM (sheet 'Samples'), CATDS: 0.24083982314133201; n = 1
CSNK1D = conditions: read-out: apparent Kd; compound concentrations: 100 nM and 1000 nM (sheet 'Samples'), CATDS: 0.19928215700528701; n = 1
DCTPP1 = conditions: read-out: apparent Kd; compound concentrations:100 nM and 1000 nM (sheet 'Samples'); n = 1
NQO1 = conditions: read-out: apparent Kd; compound concentrations:100 nM and 1000 nM (sheet 'Samples'); n = 1
PRKAG1 = conditions: read-out: apparent Kd; compound concentrations:100 nM and 1000 nM (sheet 'Samples'); n = 1
CDK2 = conditions: read-out: apparent Kd; compound concentrations:100 nM and 1000 nM (sheet 'Samples'); n = 1
PAK4 = conditions: read-out: apparent Kd; compound concentrations:100 nM and 1000 nM (sheet 'Samples'); n = 1
STK3 = conditions: read-out: apparent Kd; compound concentrations:100 nM and 1000 nM (sheet 'Samples'); n = 1
STK4 = conditions: read-out: apparent Kd; compound concentrations:100 nM and 1000 nM (sheet 'Samples'); n = 1
[1] = compound concentrations:100 nM and 1000 nM (sheet 'Samples')

Structure (SMILES): Cc1ccccc1CC(=O)N1CCc2cc(-c3cn(C)c4ncnc(N)c34)ccc21 [GSK2603346A]
- potency estimated from few doses (ARAF): 942 nM
- potency estimated from few doses (AURKB): 547 nM
- potency estimated from few doses (CDK10): 1450 nM
- potency estimated from few doses (EIF2AK1): 360 nM
- potency estimated from few doses (FN3K): 1140 nM
- potency estimated from few doses (ICK; compound concentrations: 100 nM and 1000 nM (sheet 'Samples'), CATDS: 4.7896181585756002E-2): 1410 nM
- potency estimated from few doses (LATS1): 1680 nM
- potency estimated from few doses (MAP2K5): 287 nM
- potency estimated from few doses (MAP3K2): 1550 nM
- potency estimated from few doses (MAP3K4): 1380 nM
- potency estimated from few doses (MAP4K1): 1360 nM
- potency estimated from few doses (MAP4K2): 979 nM
- potency estimated from few doses (MAP4K3): 632 nM
- potency estimated from few doses (NEK1): 501 nM
- potency estimated from few doses (NEK2): 1890 nM
- potency estimated from few doses (PKMYT1): 1710 nM
- potency estimated from few doses (PTK6): 991 nM
- potency estimated from few doses (RAF1): 1260 nM

Structure (SMILES): CS(=O)(=O)Nc1ccc(N/C=C2\C(=O)Nc3ccccc32)cc1 [GW278681X]
- potency estimated from few doses (AKT3; compound concentrations: 100 nM and 1000 nM (sheet 'Samples'), CATDS: 0.228798391958558): 1780 nM
- potency estimated from few doses (FLT3): 358 nM
- potency estimated from few doses (MYLK3): 306 nM

Structure (SMILES): O=C1NC(=O)C(c2ccc(Cl)cc2)=C1Nc1ccc(Cl)c(C(=O)O)c1 [SB-360741]
- potency estimated from few doses (AKT3; [1]): 1530 nM
- potency estimated from few doses (GSK3A; [1]): 601 nM
- potency estimated from few doses (GSK3B; [1]): 1310 nM
- potency estimated from few doses (MAP2K2): 140 nM
- potency estimated from few doses (SKIV2L2): 1360 nM

Structure (SMILES): CN1CCC(C(=O)Nc2n[nH]c3nc(-c4ccc(O)cc4)c(Br)cc23)CC1 [SB-732881]
- potency estimated from few doses (AKT3; [1]): 1640 nM
- potency estimated from few doses (CDK16): 565 nM
- potency estimated from few doses (CDK17): 914 nM
- potency estimated from few doses (CDK6; [1]): 1480 nM
- potency estimated from few doses (CDK9): 400 nM
- potency estimated from few doses (CDKL5): 852 nM
- potency estimated from few doses (GSK3A; [1]): 3.34 nM
- potency estimated from few doses (GSK3B; [1]): 10.4 nM
- potency estimated from few doses (ICK; [1]): 1230 nM
- potency estimated from few doses (PIM2; [1]): 1660 nM
- potency estimated from few doses (RIOK2): 2210 nM

Structure (SMILES): N#Cc1c(NC(=O)c2ccccc2F)sc2c1CCCC2 [GW572738X]
- potency estimated from few doses (AKT2; CATDS: 0.30677432174967101): 2340 nM
- potency estimated from few doses (CDK6; compound concentrations: 100 nM and 1000 nM (sheet 'Samples'), CATDS: 0.31503634964043797): 2200 nM
- potency estimated from few doses (MAPKAPK2): 1460 nM

Structure (SMILES): Cc1c(C2=C(c3cn(C)c4ccccc34)C(=O)NC2=O)c2ccccc2n1C [RO0317777-000]
- potency estimated from few doses (ATM; compound concentrations: 100 nM and 1000 nM (sheet 'Samples'), CATDS: 0.73643038354307599): 20.1 nM
- potency estimated from few doses (GSK3A; compound concentrations: 100 nM and 1000 nM (sheet 'Samples'), CATDS: 0.20080889855539999): 343 nM
- potency estimated from few doses (GSK3B; compound concentrations: 100 nM and 1000 nM (sheet 'Samples'), CATDS: 0.19196654372997399): 397 nM
- potency estimated from few doses (PIK3CA): 247 nM

Structure (SMILES): Cc1nc2sc3c(N)ncnc3c2c(C)c1C [RO4241984-000]
- potency estimated from few doses (ATM; compound concentrations: 100 nM and 1000 nM (sheet 'Samples'), CATDS: 0.46387822436217502): 322 nM
- potency estimated from few doses (CLK4; compound concentrations: 100 nM and 1000 nM (sheet 'Samples'), CATDS: 0.213944296498185): 1410 nM
- potency estimated from few doses (CSNK1A1): 1060 nM
- potency estimated from few doses (CSNK1D): 1710 nM

Structure (SMILES): CC(C)NC(=O)N1CC[C@H](NC2=Nc3cc(F)ccc3N(CC(F)F)c3ccc(Cl)cc32)C1 [NVS-PAK1-1]
- potency estimated from few doses (AKT3; [1]): 1760 nM
- potency estimated from few doses (DCTPP1): 2220 nM
- potency estimated from few doses (NQO1): 1340 nM
- potency estimated from few doses (PRKAG1): 1740 nM

Structure (SMILES): Cc1ccc(C(=O)NC2CCCCC2)cc1-c1ccc(C(=O)NCC2CC2)cc1 [GW782907X]
- potency estimated from few doses (AKT2; CATDS: 0.479844173242639): 1850 nM
- potency estimated from few doses (PIM2; compound concentrations: 100 nM and 1000 nM (sheet 'Samples'), CATDS: 0.52192336058926703): 1560 nM

Structure (SMILES): COc1cc(F)c(F)cc1C(=O)c1cnc(NC2CCN(S(C)(=O)=O)CC2)nc1N [RO4595655-000]
- potency estimated from few doses (ATM; [1]): 157 nM
- potency estimated from few doses (CDK16): 1510 nM
- potency estimated from few doses (CDK17): 1840 nM
- potency estimated from few doses (CDK2): 1210 nM
- potency estimated from few doses (CLK4; [1]): 1430 nM
- potency estimated from few doses (PAK4): 1340 nM
- potency estimated from few doses (STK3): 2300 nM
- potency estimated from few doses (STK4): 1690 nM
